# Assay results: paper PMC13541613, “GHT-SELEX demonstrates unexpectedly high intrinsic sequence specificity and complex DNA binding of many human transcription factors”
# Assays:
# Assay in all cases: HT-SELEX; 20 mM HEPES pH 7, 140 mM KCl, 5 mM NaCl, 1 mM K2HPO4, 2 mM MgSO4, 100 uM EGTA, ZnSO4, 0.1% Tween20; room temperature, 1 h; high values mean tight binding
# Details in all cases: protein: ivt; tags: eGFP (N-terminal); dsDNA, one strand shown
# ZNF721 full-length = ZNF721 full-length (Homo sapiens, UniProt Q8TF20-2 1-923)
# Method in brief: (§1)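 Full-length or DNA-binding-domain forms of a tagged transcription factor were produced in HEK293 lysate or cell-free extract and immobilised on beads. Incubation with a randomized 40-base DNA library ran for 1 h at room temperature in HEPES/KCl low-stringency buffer with Tween20, after which bound DNA was washed, heat-eluted, PCR-amplified over successive cycles and Illumina-sequenced. Binding strength is given as the relative k-mer count in selected reads, higher for tighter binding.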
# ZNF721 DBD1 = ZNF721 DBD1 (Homo sapiens, UniProt Q8TF20-2 29-461)
# Method in brief: as §1
# ZNF721 DBD2 = ZNF721 DBD2 (Homo sapiens, UniProt Q8TF20-2 395-923)
# Method in brief: as §1
# Sequence of ZNF721 full-length (Q8TF20 other isoform, or with tags, fused parts or gaps): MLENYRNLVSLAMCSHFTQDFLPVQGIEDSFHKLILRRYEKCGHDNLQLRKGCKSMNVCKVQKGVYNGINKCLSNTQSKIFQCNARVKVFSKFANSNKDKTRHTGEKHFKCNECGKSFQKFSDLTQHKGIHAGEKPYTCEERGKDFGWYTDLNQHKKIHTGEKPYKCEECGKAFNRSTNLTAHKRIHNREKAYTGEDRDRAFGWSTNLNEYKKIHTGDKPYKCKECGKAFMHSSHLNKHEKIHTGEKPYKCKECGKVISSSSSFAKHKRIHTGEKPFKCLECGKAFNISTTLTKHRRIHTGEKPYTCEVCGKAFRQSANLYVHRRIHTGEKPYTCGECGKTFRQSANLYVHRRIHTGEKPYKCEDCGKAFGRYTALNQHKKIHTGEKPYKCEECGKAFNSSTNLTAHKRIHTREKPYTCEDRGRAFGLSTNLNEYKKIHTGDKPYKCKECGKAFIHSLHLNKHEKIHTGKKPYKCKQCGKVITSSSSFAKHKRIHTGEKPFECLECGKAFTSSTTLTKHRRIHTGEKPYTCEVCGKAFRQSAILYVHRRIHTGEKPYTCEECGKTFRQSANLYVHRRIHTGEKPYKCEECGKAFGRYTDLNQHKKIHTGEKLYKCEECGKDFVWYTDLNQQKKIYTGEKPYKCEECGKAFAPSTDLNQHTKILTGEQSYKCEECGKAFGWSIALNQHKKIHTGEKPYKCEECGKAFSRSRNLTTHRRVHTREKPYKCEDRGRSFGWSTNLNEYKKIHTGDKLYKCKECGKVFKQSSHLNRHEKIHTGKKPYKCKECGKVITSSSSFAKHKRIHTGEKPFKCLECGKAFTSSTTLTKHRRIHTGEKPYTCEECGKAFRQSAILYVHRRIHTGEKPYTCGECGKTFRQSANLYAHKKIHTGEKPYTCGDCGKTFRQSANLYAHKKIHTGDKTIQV
# Sequence of ZNF721 DBD1 (Q8TF20 17-449): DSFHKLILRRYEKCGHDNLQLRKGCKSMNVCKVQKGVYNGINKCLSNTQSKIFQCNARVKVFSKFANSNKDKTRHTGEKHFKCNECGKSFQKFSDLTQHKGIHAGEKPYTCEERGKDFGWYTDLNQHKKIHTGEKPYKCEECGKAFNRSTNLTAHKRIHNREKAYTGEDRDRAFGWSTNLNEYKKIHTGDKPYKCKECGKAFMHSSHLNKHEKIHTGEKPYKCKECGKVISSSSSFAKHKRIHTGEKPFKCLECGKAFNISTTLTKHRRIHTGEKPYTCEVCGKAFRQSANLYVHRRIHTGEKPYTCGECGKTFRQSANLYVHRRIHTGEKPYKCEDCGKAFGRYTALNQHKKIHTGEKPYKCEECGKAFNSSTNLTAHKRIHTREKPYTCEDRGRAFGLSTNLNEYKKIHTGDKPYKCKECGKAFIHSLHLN
# Sequence of ZNF721 DBD2 (Q8TF20 383-911): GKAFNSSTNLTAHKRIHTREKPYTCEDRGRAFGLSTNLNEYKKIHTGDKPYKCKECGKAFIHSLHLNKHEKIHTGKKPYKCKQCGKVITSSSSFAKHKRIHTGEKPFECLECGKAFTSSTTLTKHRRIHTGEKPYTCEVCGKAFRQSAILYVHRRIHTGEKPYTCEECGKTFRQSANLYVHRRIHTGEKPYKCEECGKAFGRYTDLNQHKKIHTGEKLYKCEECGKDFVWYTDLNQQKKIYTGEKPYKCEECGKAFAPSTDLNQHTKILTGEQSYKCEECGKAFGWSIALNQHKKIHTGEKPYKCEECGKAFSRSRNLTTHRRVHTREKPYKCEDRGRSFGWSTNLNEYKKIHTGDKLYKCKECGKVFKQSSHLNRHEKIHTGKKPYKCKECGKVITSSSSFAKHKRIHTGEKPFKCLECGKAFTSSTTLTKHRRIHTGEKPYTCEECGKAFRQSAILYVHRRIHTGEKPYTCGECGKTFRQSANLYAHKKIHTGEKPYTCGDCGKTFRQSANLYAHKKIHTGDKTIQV
Sequence,binding signal (ZNF721 full-length),binding signal (ZNF721 DBD1),binding signal (ZNF721 DBD2)
CCCCCCTCCC,0.304 relative 10-mer count,0.0139 relative 10-mer count,0.00372 relative 10-mer count
TAAAAAAAAA,0.115 relative 10-mer count,0.0133 relative 10-mer count,0.0464 relative 10-mer count
GTGGGGGGGA,0.145 relative 10-mer count,0.00587 relative 10-mer count,0.00348 relative 10-mer count
CCCGCCGCCC,0.194 relative 10-mer count,0.00532 relative 10-mer count,0.00192 relative 10-mer count
CACCCACCAC,0.196 relative 10-mer count,0.00949 relative 10-mer count,0.00779 relative 10-mer count
CCAGCCCACC,0.12 relative 10-mer count,0.00353 relative 10-mer count,0.00336 relative 10-mer count
CCCCACCGCC,0.28 relative 10-mer count,0.0114 relative 10-mer count,0.00635 relative 10-mer count
AAAAAAAAGA,0.116 relative 10-mer count,0.00757 relative 10-mer count,0.0612 relative 10-mer count
CATCCCCCCC,0.123 relative 10-mer count,0.00463 relative 10-mer count,0.00635 relative 10-mer count
GCATACCCAC,0.132 relative 10-mer count,0.00899 relative 10-mer count,0.154 relative 10-mer count
CCCCCCACCA,0.231 relative 10-mer count,0.00904 relative 10-mer count,0.00863 relative 10-mer count
CCGACCACCC,0.119 relative 10-mer count,0.00495 relative 10-mer count,0.00443 relative 10-mer count
GCACCCACCC,0.107 relative 10-mer count,0.00523 relative 10-mer count,0.00479 relative 10-mer count
AAAAAAAGGC,0.162 relative 10-mer count,0.00225 relative 10-mer count,0.117 relative 10-mer count
CCACGCCACC,0.105 relative 10-mer count,0.00353 relative 10-mer count,0.00443 relative 10-mer count
CCCCTCGCCC,0.161 relative 10-mer count,0.00665 relative 10-mer count,0.00372 relative 10-mer count
AGCATACCCT,0.346 relative 10-mer count,0.0443 relative 10-mer count,0.416 relative 10-mer count
CCCTCACCAC,0.104 relative 10-mer count,0.00482 relative 10-mer count,0.00587 relative 10-mer count
CTCCCGCCCC,0.136 relative 10-mer count,0.00596 relative 10-mer count,0.00192 relative 10-mer count
AAAAAGCATC,0.123 relative 10-mer count,0.0262 relative 10-mer count,0.0225 relative 10-mer count
ACCCCACCTC,0.104 relative 10-mer count,0.00527 relative 10-mer count,0.0024 relative 10-mer count

Sequence,binding signal (ZNF721 full-length),binding signal (ZNF721 DBD1),binding signal (ZNF721 DBD2)
CCCGCCCTCC,0.158 relative 10-mer count,0.00803 relative 10-mer count,0.0018 relative 10-mer count
CCGAAAAAAA,0.115 relative 10-mer count,0.0118 relative 10-mer count,0.0585 relative 10-mer count
ACCCACCCCT,0.134 relative 10-mer count,0.00541 relative 10-mer count,0.00324 relative 10-mer count
AGAAAAAAGC,0.36 relative 10-mer count,0.107 relative 10-mer count,0.0556 relative 10-mer count
CACCCTCCCC,0.212 relative 10-mer count,0.00945 relative 10-mer count,0.00312 relative 10-mer count
CACCCACCTC,0.109 relative 10-mer count,0.00518 relative 10-mer count,0.00312 relative 10-mer count
AAAGAAGCTA,0.132 relative 10-mer count,0.109 relative 10-mer count,0.00132 relative 10-mer count
CCACACCACC,0.135 relative 10-mer count,0.0055 relative 10-mer count,0.00623 relative 10-mer count
CCTCCTCCCC,0.169 relative 10-mer count,0.00881 relative 10-mer count,0.00527 relative 10-mer count
AACAGCATGA,0.198 relative 10-mer count,0.00188 relative 10-mer count,0.308 relative 10-mer count
ATGGGTGGGG,0.109 relative 10-mer count,0.00427 relative 10-mer count,0.00372 relative 10-mer count
CCCAACCACC,0.17 relative 10-mer count,0.00752 relative 10-mer count,0.00539 relative 10-mer count
CCGTCCCACC,0.123 relative 10-mer count,0.00546 relative 10-mer count,0.00312 relative 10-mer count
CCACACACCC,0.105 relative 10-mer count,0.00321 relative 10-mer count,0.00312 relative 10-mer count
AAAAAAAAAC,0.134 relative 10-mer count,0.00229 relative 10-mer count,0.0808 relative 10-mer count
AGGGAGGGGG,0.15 relative 10-mer count,0.00628 relative 10-mer count,0.00384 relative 10-mer count
CCCTGCCCCC,0.166 relative 10-mer count,0.00642 relative 10-mer count,0.00264 relative 10-mer count
CCGCCCCGCC,0.156 relative 10-mer count,0.00592 relative 10-mer count,0.00216 relative 10-mer count
CCTCGCCCCC,0.123 relative 10-mer count,0.00592 relative 10-mer count,0.00144 relative 10-mer count
AACAGCATAT,0.118 relative 10-mer count,,0.181 relative 10-mer count
AAAAGCAGCG,0.276 relative 10-mer count,,0.326 relative 10-mer count

Sequence,binding signal (ZNF721 full-length),binding signal (ZNF721 DBD1),binding signal (ZNF721 DBD2)
AAACAGCATA,0.56 relative 10-mer count,,0.657 relative 10-mer count
AAACAGCAGC,0.122 relative 10-mer count,,0.135 relative 10-mer count
AAAAACAGCC,0.167 relative 10-mer count,,0.172 relative 10-mer count
AAAGGAACAG,0.113 relative 10-mer count,,0.0545 relative 10-mer count
CAAAAAGCAG,0.159 relative 10-mer count,0.00156 relative 10-mer count,0.172 relative 10-mer count
AAACAGGGTA,0.175 relative 10-mer count,,0.22 relative 10-mer count
GCAACACTGC,0.135 relative 10-mer count,,0.238 relative 10-mer count
ACAAAGCAGC,0.189 relative 10-mer count,,0.238 relative 10-mer count
AAGCAGCGTC,0.112 relative 10-mer count,,0.133 relative 10-mer count
CAGAGTACCC,0.125 relative 10-mer count,,0.18 relative 10-mer count
AACAGCGTCT,0.203 relative 10-mer count,,0.347 relative 10-mer count
CCAAAAACAG,0.108 relative 10-mer count,,0.144 relative 10-mer count
AACAAGCAGC,0.132 relative 10-mer count,0.0039 relative 10-mer count,0.0997 relative 10-mer count
CAGCATGACC,0.229 relative 10-mer count,,0.437 relative 10-mer count
CAAAAAAAGC,0.202 relative 10-mer count,0.0258 relative 10-mer count,0.0675 relative 10-mer count
AAAAACAGTC,0.149 relative 10-mer count,,0.169 relative 10-mer count
CAGAAAACAG,0.147 relative 10-mer count,,0.264 relative 10-mer count
AAACAGCATC,0.208 relative 10-mer count,,0.21 relative 10-mer count
CCCGACCACC,0.125 relative 10-mer count,0.00491 relative 10-mer count,0.00372 relative 10-mer count
CGAAAACAGC,0.167 relative 10-mer count,,0.261 relative 10-mer count
ACCCACCGCC,0.114 relative 10-mer count,0.00482 relative 10-mer count,0.00455 relative 10-mer count

Sequence,binding signal (ZNF721 full-length),binding signal (ZNF721 DBD1),binding signal (ZNF721 DBD2)
CAGTGTTGCC,0.253 relative 10-mer count,,0.686 relative 10-mer count
AAACTAGCAT,0.118 relative 10-mer count,,0.175 relative 10-mer count
CAGCATCTCC,0.126 relative 10-mer count,,0.214 relative 10-mer count
AAAACAGTGT,0.495 relative 10-mer count,,0.712 relative 10-mer count
CCCATCCCCC,0.185 relative 10-mer count,0.00716 relative 10-mer count,0.00312 relative 10-mer count
AAACAGTGTA,0.179 relative 10-mer count,,0.225 relative 10-mer count
CGCTGTTTTC,0.221 relative 10-mer count,,0.356 relative 10-mer count
AGGTGGGGGG,0.157 relative 10-mer count,0.0067 relative 10-mer count,0.00527 relative 10-mer count
ACAAAACAGT,0.115 relative 10-mer count,,0.123 relative 10-mer count
AAAAAGCAGG,0.195 relative 10-mer count,,0.172 relative 10-mer count
GAAAAACAGC,0.265 relative 10-mer count,,0.324 relative 10-mer count
AAAACAGTGC,0.121 relative 10-mer count,,0.195 relative 10-mer count
AAACAGTGTT,0.338 relative 10-mer count,,0.546 relative 10-mer count
AAAAGAACAG,0.113 relative 10-mer count,,0.0777 relative 10-mer count
ACAGAGTACC,0.123 relative 10-mer count,,0.152 relative 10-mer count
ACAGCGTCTC,0.212 relative 10-mer count,,0.344 relative 10-mer count
ACGAAAACAG,0.106 relative 10-mer count,,0.149 relative 10-mer count
AAAAAACAGT,0.466 relative 10-mer count,,0.516 relative 10-mer count
AAACAGCAGT,0.106 relative 10-mer count,,0.159 relative 10-mer count
